In the supplement of paper PMC10849652:
About 7,900 targets were measured; listed, in parts, are those with a hit and a random draw of the rest. About 0.6% of all pairs of compound and target were hits.

Key:
Assay in all cases: log2 fold change, soluble protein after heating vs DMSO (PISA); higher = thermal stabilisation; K562 cells, 10 uM, 30 min; active = over 0.2 and 3.5 SD of the protein, either way, in both replicates (recomputed)
erlotinib = compound: C#Cc1cccc(Nc2ncnc3cc(OCCOC)c(OCCOC)cc23)c1 [erlotinib]
Procedure, shortened: (§1)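 For each measurement, 10 μM compound was applied for 30 min to K562 cells at 2×10^6 cells/mL. Aliquots were heated for 3 min across 48°C-58°C, pooled, and extracted in PBS with 0.5% NP-40 at 4°C; the supernatant after 21,000xg for 90 min was soluble protein. This was quantified by TMTpro 16plex LC-MS/MS with channel sums equalised, and thermal stability was reported relative to control samples from duplicates, on a log2 fold-change scale.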

[1] = compound: C/C(=N\NC(=O)C1=CC(=CC=C1)S(=O)(=O)N2CCOCC2)/C3=C(C=CC(=C3)Cl)O
Procedure, shortened: as §1

[2] = compound: C1=CC(=C(C=C1Cl)C2=NC3=NC=CN=C3C(=N2)NC4=CC=NC=C4)F
Procedure, shortened: as §1

[3] = compound: C1=CC(=CC=C1C2=NC3=C(N2)C=C(C=C3)C(=O)N)OC4=CC=C(C=C4)Cl
Procedure, shortened: as §1

[4] = compound: C1=CC2=C(C=CC(=C2)/C=C\3/C(=O)NC(=NCC4=CC=CS4)S3)N=C1
Procedure, shortened: as §1

[5] = compound: C1=CC2=NC=CN=C2C=C1/C=C/3\C(=O)NC(=O)S3
Procedure, shortened: as §1

[6] = compound: C1=CC=C(C=C1)C2=NC(=C(N2)C3=CC=NC=C3)C4=CC(=C(C=C4)Cl)O
Procedure, shortened: as §1

[7] = compound: C1=CC=C2C(=C1)C3=NNC4=CC=CC(=C43)C2=O
Procedure, shortened: as §1

[8] = compound: C1CCN(C1)C(=O)NC2=CC=CC(=C2)NC3=NC=C(C(=N3)NCCC4=CN=CN4)Br
Procedure, shortened: as §1

[9] = compound: C1CN(CCC1(CC2=CC=C(C=C2)Cl)N)C3=NC=NC4=C3C=CN4
Procedure, shortened: as §1

Measured: log2 fold change

RNF167 (UniProt Q9H6Y7)
inactive: erlotinib -0.133 | [1] -0.073 | [2] -0.069 | [3] 0.052 | [4] 0.025 | [5] 0.025 | [6] -0.004 | [7] -0.07 | [8] -0.018 | [9] -0.009

RUNX1 isoform 8 (UniProt Q01196)
inactive: erlotinib 0.122 | [1] 0.081 | [2] -0.03 | [3] 0.048 | [4] -0.001 | [5] 0.032 | [6] 0.131 | [7] -0.033

SCAF11 (UniProt Q99590)
inactive: erlotinib -0.074 | [1] -0.09 | [2] -0.16 | [3] 0.03 | [4] -0.134 | [5] -0.076 | [6] -0.014 | [7] -0.068 | [8] 0.125 | [9] -0.035

RAB3GAP2 (UniProt Q9H2M9)
inactive: erlotinib 0.068 | [1] 0.083 | [2] -0.043 | [3] -0.058 | [4] 0.035 | [5] -0.011 | [6] -0.025 | [7] 0.004 | [8] -0.068 | [9] -0.018

RBM27 (UniProt Q9P2N5)
inactive: erlotinib 0.034 | [1] 0.079 | [2] 0.003 | [3] 0.022 | [4] -0.039 | [5] -0.01 | [6] -0.067 | [7] 0.022 | [8] -0.061 | [9] -0.128

SCYL3 isoform 2 (UniProt Q8IZE3)
UniProt Q8IZE3, sequence (Q8IZE3 whole entry, looked up): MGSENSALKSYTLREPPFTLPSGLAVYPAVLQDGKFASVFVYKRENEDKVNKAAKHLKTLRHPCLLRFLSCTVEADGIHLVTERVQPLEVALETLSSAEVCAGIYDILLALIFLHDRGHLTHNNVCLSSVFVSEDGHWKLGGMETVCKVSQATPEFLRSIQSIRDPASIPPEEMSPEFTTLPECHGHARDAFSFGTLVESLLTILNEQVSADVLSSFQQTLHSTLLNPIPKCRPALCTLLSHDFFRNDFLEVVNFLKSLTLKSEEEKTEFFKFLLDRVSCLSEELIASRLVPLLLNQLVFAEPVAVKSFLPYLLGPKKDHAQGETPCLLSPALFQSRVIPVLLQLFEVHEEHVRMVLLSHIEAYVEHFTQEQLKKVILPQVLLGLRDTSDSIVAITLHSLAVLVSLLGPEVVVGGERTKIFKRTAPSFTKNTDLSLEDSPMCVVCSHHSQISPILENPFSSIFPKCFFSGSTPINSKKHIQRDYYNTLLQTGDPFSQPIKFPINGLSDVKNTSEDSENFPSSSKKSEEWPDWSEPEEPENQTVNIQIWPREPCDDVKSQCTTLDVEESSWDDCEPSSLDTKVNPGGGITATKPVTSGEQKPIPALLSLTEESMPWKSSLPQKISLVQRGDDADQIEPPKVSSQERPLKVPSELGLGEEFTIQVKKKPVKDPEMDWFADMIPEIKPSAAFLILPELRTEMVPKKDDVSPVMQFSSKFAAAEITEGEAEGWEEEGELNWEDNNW
inactive: erlotinib 0.046 | [1] 0.055 | [2] 0.07 | [3] -0.05 | [4] 0.068 | [5] -0.024 | [6] 0.058 | [7] 0.014 | [8] 0.093 | [9] 0.123

SERINC1 (UniProt Q9NRX5)
UniProt Q9NRX5, sequence (Q9NRX5 whole entry, looked up): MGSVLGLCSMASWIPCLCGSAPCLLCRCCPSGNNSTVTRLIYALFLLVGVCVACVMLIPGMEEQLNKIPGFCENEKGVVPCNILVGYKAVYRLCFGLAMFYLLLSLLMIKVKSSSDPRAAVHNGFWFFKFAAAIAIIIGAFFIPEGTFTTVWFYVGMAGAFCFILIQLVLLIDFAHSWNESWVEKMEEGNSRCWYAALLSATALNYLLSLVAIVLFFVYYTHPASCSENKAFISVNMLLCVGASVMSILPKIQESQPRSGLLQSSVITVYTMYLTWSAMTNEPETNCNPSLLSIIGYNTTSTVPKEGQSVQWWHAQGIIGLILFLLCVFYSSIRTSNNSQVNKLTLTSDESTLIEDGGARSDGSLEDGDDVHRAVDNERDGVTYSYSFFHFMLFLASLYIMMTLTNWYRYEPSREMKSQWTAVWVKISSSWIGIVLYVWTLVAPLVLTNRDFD
inactive: erlotinib -0.034 | [1] -0.023 | [2] -0.006 | [3] 0.096 | [4] -0.026 | [5] 0.085 | [6] 0.018 | [7] 0.149 | [8] 0.115 | [9] -0.031

RPS19 (UniProt P39019)
inactive: erlotinib -0.141 | [1] -0.102 | [2] -0.274 | [3] 0.057 | [4] -0.082 | [5] -0.044 | [6] -0.026 | [7] -0.015 | [8] 0.094 | [9] -0.145

RALY (UniProt Q9UKM9)
UniProt Q9UKM9, sequence (Q9UKM9 whole entry, looked up): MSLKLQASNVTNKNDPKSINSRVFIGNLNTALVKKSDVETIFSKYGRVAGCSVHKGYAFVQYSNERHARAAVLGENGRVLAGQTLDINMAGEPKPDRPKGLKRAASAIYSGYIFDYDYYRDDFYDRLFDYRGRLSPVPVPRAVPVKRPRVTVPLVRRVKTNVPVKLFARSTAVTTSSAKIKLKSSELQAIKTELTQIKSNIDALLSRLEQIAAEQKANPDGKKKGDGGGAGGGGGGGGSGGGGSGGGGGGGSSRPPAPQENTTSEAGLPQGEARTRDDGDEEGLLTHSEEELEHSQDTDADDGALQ
inactive: erlotinib 0.018 | [1] -0.072 | [2] -0.541 | [3] 0.189 | [4] -0.144 | [5] 0.154 | [6] -0.11 | [7] 0.038 | [8] 0.008 | [9] -0.22

RAB8B (UniProt Q92930)
UniProt Q92930, sequence (Q92930 whole entry, looked up): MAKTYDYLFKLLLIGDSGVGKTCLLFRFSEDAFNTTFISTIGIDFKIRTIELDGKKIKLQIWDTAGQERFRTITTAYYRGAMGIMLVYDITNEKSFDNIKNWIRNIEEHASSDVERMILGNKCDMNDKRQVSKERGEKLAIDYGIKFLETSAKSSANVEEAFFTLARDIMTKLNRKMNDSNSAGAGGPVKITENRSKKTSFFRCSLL
inactive: erlotinib 0.258 | [1] 0.085 | [3] 0.028 | [4] -0.02 | [5] 0.145 | [6] 0.029 | [7] 0.012 | [8] 0.027 | [9] -0.043
active: [2] 0.332

RBM39 (UniProt Q14498)
UniProt Q14498, sequence (Q14498 whole entry, looked up): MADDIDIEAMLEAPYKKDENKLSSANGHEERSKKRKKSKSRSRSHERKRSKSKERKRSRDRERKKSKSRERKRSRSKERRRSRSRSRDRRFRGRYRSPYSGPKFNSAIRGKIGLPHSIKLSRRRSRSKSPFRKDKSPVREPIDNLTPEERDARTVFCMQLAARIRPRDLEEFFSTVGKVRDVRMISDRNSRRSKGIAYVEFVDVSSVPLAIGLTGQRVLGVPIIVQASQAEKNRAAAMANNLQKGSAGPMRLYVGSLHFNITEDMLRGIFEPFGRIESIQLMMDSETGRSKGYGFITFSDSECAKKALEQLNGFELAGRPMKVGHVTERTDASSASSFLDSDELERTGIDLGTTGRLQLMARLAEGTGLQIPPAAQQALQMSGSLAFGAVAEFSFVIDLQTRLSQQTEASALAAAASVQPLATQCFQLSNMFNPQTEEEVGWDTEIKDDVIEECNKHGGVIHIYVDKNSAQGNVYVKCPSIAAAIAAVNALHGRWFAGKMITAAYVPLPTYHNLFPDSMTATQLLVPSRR
inactive: erlotinib 0.087 | [1] 0.074 | [2] 0.013 | [3] -0.028 | [4] -0.021 | [5] -0.052 | [6] -0.022 | [7] -0.168 | [8] -0.071 | [9] -0.232

SEH1L isoform 1 (UniProt Q96EE3)
UniProt Q96EE3, sequence (Q96EE3 whole entry, looked up): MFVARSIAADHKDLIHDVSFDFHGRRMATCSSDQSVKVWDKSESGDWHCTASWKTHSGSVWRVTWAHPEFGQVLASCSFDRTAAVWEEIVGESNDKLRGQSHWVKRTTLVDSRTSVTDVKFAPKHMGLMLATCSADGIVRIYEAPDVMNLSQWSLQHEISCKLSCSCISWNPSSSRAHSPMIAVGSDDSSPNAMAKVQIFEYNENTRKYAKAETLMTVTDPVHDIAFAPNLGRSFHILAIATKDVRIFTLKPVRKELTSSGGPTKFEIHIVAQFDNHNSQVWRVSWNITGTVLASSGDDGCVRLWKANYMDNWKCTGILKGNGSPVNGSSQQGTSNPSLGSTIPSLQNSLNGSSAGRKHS
inactive: erlotinib 0.018 | [1] 0.073 | [2] 0.012 | [3] 0.043 | [4] 0.049 | [5] 0.064 | [6] 0 | [7] -0.06 | [8] -0.02 | [9] 0.035

RAD51 (UniProt Q06609)
UniProt Q06609, sequence (Q06609 whole entry, looked up): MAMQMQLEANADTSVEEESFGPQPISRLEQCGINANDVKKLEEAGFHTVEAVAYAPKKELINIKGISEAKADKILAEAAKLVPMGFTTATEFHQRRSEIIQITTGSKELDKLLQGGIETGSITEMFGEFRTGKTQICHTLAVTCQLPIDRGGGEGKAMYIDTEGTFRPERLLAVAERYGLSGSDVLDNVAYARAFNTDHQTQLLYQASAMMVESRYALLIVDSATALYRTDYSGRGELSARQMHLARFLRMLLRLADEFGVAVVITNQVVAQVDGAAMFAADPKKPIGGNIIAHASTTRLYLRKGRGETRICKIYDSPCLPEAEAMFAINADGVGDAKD
inactive: erlotinib 0.29 | [1] 0.06 | [2] 0.044 | [3] 0.032 | [4] 0.067 | [5] 0.017 | [6] -0.025 | [7] -0.032 | [8] -0.014 | [9] 0.013

SDHAF2 (UniProt Q9NX18)
inactive: erlotinib -0.021 | [2] 0.083 | [3] 0.018 | [4] -0.102 | [5] 0.051 | [6] -0.035 | [7] 0.114 | [8] 0.068 | [9] -0.091
active: [1] 0.304

RSRC1 (UniProt Q96IZ7)
inactive: erlotinib 0 | [1] 0.135 | [2] -0.148 | [3] 0.071 | [4] -0.033 | [5] -0.057 | [6] -0.026 | [7] -0.073 | [8] 0.016 | [9] -0.1

RANBP2 (UniProt P49792)
inactive: erlotinib -0.107 | [1] 0.007 | [2] 0.062 | [3] 0.081 | [4] 0.082 | [5] 0.003 | [6] -0.007 | [7] -0.028 | [8] 0.005 | [9] 0

RPL38 (UniProt P63173)
inactive: erlotinib 0.024 | [1] -0.05 | [2] -0.148 | [3] 0.026 | [4] -0.102 | [5] -0.025 | [6] -0.027 | [7] 0.026 | [8] 0.033 | [9] -0.106

RBBP6 (UniProt Q7Z6E9)
inactive: erlotinib -0.01 | [1] 0.005 | [2] 0.014 | [3] -0.034 | [4] -0.037 | [5] 0 | [6] 0.025 | [7] -0.005 | [8] -0.067 | [9] 0.003

RBM25 (UniProt P49756)
inactive: erlotinib 0.142 | [1] -0.037 | [2] -0.039 | [3] -0.025 | [4] -0.014 | [5] 0.055 | [6] -0.012 | [7] -0.008 | [8] -0.076 | [9] -0.137

RAVER1 (UniProt E9PAU2)
inactive: erlotinib 0.218 | [1] 0.403 | [2] 0.042 | [3] 0.009 | [4] 0.002 | [5] -0.06 | [6] 0.257 | [7] -0.084 | [8] -0.05 | [9] -0.011

SIRT2 (UniProt Q8IXJ6)
UniProt Q8IXJ6, sequence (Q8IXJ6 whole entry, looked up): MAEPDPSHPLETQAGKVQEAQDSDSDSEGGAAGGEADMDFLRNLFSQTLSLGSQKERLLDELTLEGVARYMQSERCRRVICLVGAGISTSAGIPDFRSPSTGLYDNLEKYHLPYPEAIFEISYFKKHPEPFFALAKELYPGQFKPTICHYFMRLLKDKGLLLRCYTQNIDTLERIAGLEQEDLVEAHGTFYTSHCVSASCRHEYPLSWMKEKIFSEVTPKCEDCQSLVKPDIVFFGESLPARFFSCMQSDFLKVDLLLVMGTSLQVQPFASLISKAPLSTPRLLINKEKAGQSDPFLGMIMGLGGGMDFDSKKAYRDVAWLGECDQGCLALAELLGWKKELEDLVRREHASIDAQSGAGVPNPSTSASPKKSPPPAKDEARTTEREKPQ
inactive: erlotinib 0.03 | [1] 0.055 | [2] 0.001 | [3] 0.054 | [4] -0.113 | [5] 0.017 | [6] 0.051 | [7] 0.029 | [8] 0.025 | [9] 0.016

RBM12 (UniProt Q9NTZ6)
UniProt Q9NTZ6, sequence (Q9NTZ6 whole entry, looked up): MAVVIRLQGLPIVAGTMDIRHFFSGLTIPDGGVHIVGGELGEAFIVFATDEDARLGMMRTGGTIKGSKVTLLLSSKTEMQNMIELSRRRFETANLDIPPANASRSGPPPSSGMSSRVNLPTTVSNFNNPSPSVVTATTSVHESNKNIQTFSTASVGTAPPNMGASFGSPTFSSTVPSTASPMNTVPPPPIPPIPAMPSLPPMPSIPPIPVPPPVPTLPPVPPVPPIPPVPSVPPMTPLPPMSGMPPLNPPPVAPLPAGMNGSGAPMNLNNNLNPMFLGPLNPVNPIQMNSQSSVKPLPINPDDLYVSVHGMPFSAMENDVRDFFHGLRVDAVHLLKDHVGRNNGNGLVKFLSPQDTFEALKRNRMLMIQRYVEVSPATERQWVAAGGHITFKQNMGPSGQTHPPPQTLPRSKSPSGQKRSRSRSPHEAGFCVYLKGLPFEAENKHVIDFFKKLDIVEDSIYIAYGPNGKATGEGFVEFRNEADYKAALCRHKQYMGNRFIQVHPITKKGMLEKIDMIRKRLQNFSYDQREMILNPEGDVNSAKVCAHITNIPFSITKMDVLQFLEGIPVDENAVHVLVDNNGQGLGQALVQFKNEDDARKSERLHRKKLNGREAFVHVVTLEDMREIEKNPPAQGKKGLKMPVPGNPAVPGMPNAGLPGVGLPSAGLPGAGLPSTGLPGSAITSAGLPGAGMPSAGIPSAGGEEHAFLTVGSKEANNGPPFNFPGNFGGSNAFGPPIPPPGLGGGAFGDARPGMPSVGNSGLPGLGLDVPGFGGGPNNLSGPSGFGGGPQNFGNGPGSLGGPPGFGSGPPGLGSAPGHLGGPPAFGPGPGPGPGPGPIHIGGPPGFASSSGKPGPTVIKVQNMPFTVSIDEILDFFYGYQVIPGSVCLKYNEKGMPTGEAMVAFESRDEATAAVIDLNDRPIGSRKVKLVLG
inactive: erlotinib 0.092 | [1] 0.187 | [2] 0.123 | [3] -0.022 | [4] 0.117 | [5] -0.003 | [6] -0.008 | [7] 0.011 | [8] -0.046 | [9] 0.006

RPA3 (UniProt P35244)
inactive: erlotinib -0.007 | [1] 0.156 | [2] 0.084 | [3] 0.008 | [4] -0.058 | [5] -0.007 | [6] 0.115 | [7] 0.032 | [8] -0.128 | [9] -0.027

RBIS (UniProt Q8N0T1)
UniProt Q8N0T1, sequence (Q8N0T1 whole entry, looked up): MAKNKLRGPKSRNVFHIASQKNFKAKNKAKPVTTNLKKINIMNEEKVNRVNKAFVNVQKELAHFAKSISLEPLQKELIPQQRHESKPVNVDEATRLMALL
inactive: erlotinib -0.051 | [1] 0.015 | [2] -0.038 | [3] 0.044 | [4] 0.007 | [5] 0.031 | [6] -0.121 | [7] -0.083 | [8] 0.037 | [9] -0.093

ROMO1 (UniProt P60602)
UniProt P60602, sequence (P60602 whole entry, looked up): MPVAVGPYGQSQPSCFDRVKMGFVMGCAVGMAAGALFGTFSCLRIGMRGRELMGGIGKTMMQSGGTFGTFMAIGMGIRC
inactive: erlotinib 0.016 | [1] -0.092 | [2] 0.045 | [3] -0.01 | [4] -0.009 | [5] 0.018 | [6] 0.008 | [7] 0.003 | [8] 0.039 | [9] 0.001

SASH1 (UniProt O94885)
inactive: erlotinib -0.013 | [1] 0.12 | [2] 0.145 | [3] -0.01 | [4] -0.104 | [5] -0.009 | [6] 0.005 | [7] 0.107 | [8] -0.041 | [9] -0.079

RPS4X (UniProt P62701)
inactive: erlotinib -0.177 | [1] -0.092 | [2] -0.37 | [3] 0.054 | [4] -0.042 | [5] -0.033 | [6] -0.043 | [7] 0.043 | [8] 0.076 | [9] -0.221

RPS13 (UniProt P62277)
inactive: erlotinib -0.156 | [1] -0.17 | [2] -0.544 | [3] 0.088 | [4] -0.11 | [5] -0.053 | [6] -0.088 | [7] -0.015 | [8] 0.101 | [9] -0.184

RCC1 isoform 2 (UniProt P18754)
UniProt P18754, sequence (P18754 whole entry, looked up): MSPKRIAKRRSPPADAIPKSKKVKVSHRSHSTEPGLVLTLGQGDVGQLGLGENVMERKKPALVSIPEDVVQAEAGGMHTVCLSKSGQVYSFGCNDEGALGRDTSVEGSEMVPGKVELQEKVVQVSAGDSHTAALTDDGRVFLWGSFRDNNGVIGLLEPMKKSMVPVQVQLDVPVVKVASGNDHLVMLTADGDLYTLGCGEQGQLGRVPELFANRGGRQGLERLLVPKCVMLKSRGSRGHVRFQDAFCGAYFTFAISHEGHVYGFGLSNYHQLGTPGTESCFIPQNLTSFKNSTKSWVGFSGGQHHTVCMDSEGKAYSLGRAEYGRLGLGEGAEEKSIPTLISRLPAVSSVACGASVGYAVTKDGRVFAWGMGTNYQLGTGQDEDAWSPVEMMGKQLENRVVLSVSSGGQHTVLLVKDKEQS
inactive: erlotinib 0.158 | [1] 0.195 | [2] 0.11 | [3] 0.03 | [4] 0.105 | [5] -0.004 | [6] -0.003 | [7] 0.018 | [8] -0.09 | [9] 0.011

RPS20 isoform 2 (UniProt P60866)
inactive: erlotinib -0.129 | [1] -0.082 | [2] -0.171 | [3] 0.023 | [4] -0.004 | [5] -0.068 | [6] -0.04 | [7] -0.025 | [8] 0.05 | [9] -0.159
